Reference: the supplement of paper PMC8728848
This is one part of a sample in which the strongest signals are shown more often than they occur.

Key:
Assay in all cases: glycan array binding signal (z-score within array); higher = stronger binding
Settings in all cases: glycan notation: IUPAC condensed, linker removed
[1] = target: Fuc(a1-2)Gal(b1-3)GalNAc
Method in brief: (§1)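 Arrays were curated from the Consortium for Functional Glycomics database, 3228 in total, and kept only where the protein sequence was available. Binding is expressed as a within-array Z-score. This score was averaged across arrays of the same protein sequence at different concentrations or buffers and across linkers, and negative values can be read as non-binding.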

[2] = target: Fuc(a1-2)Gal(b1-3)GalNAc(b1-4)[Neu5Ac(a2-3)]Gal(b1-4)Glc
Method in brief: as §1

[3] = target: Fuc(a1-2)Gal(b1-3)GlcNAc(b1-3)[Neu5Ac(a2-6)Gal(b1-4)GlcNAc(b1-6)]Gal(b1-4)Glc
Method in brief: as §1

[4] = target: Fuc(a1-2)Gal(b1-3)GlcNAc6S
Method in brief: as §1

[5] = target: Fuc(a1-2)Gal(b1-3)[Fuc(a1-4)]GlcNAc
Method in brief: as §1

[6] = target: Fuc(a1-2)Gal(b1-3)[Fuc(a1-4)]GlcNAc(b1-2)Man(a1-3)[Fuc(a1-2)Gal(b1-3)[Fuc(a1-4)]GlcNAc(b1-2)Man(a1-3)]Man(b1-4)GlcNAc(b1-4)GlcNAc
Method in brief: as §1

[7] = target: Fuc(a1-2)Gal(b1-4)Glc
Method in brief: as §1

[8] = target: Fuc(a1-2)Gal(b1-4)Glc6S
Method in brief: as §1

[9] = target: Fuc(a1-2)Gal(b1-4)GlcNAc(b1-2)Man
Method in brief: as §1

[10] = target: Fuc(a1-2)Gal(b1-4)[Fuc(a1-3)]GlcNAc
Method in brief: as §1

[11] = target: Fuc(a1-2)[Gal(a1-3)]Gal(b1-4)[Fuc(a1-3)]Glc
Method in brief: as §1

[12] = target: Fuc(a1-2)[Gal(a1-3)]Gal(b1-4)[Fuc(a1-3)]GlcNAc
Method in brief: as §1

[13] = target: Fuc(a1-2)[GalNAc(a1-3)]Gal(b1-3)GlcNAc
Method in brief: as §1

[14] = target: Fuc(a1-2)[GalNAc(a1-3)]Gal(b1-3)GlcNAc(b1-2)Man(a1-3)[Fuc(a1-2)[GalNAc(a1-3)]Gal(b1-3)GlcNAc(b1-2)Man(a1-6)]Man(b1-4)GlcNAc(b1-4)GlcNAc
Method in brief: as §1

[15] = target: Fuc(a1-3)[Gal(b1-4)]GlcNAc(b1-3)GalNAc
Method in brief: as §1

[16] = target: Fuc(a1-3)[Gal3S(b1-4)]GlcNAc
Method in brief: as §1

[17] = target: Fuc(a1-3)[GalNAc(b1-4)]GlcNAc
Method in brief: as §1

[18] = target: Gal(a1-4)Gal(b1-3)GlcNAc(b1-2)Man(a1-3)[Gal(a1-4)Gal(b1-3)GlcNAc(b1-2)Man(a1-6)]Man(b1-4)GlcNAc(b1-4)GlcNAc
Method in brief: as §1

[19] = target: Gal(a1-4)GlcNAc
Method in brief: as §1

[20] = target: Gal(b1-3)Gal
Method in brief: as §1

[21] = target: Gal(b1-3)GalNAc
Method in brief: as §1

[22] = target: Gal(b1-3)GlcNAc(b1-2)Man(a1-3)[GlcNAc(b1-4)][Gal(b1-3)GlcNAc(b1-2)Man(a1-6)]Man(b1-4)GlcNAc(b1-4)GlcNAc
Method in brief: as §1

[23] = target: Gal(b1-3)GlcNAc(b1-3)Gal(b1-4)GlcNAc(b1-3)Gal(b1-4)GlcNAc(b1-2)[Gal(b1-3)GlcNAc(b1-3)Gal(b1-4)GlcNAc(b1-3)Gal(b1-4)GlcNAc(b1-6)]Man(a1-6)[Gal(b1-3)GlcNAc(b1-3)Gal(b1-4)GlcNAc(b1-3)Gal(b1-4)GlcNAc(b1-2)Man(a1-3)]Man(b1-4)GlcNAc(b1-4)[Fuc(a1-6)]GlcNAc
Method in brief: as §1

[24] = target: Gal(b1-3)GlcNAc(b1-3)GalNAc
Method in brief: as §1

[25] = target: Gal(b1-3)[Neu5Ac(a2-6)]GalNAc
Method in brief: as §1

[26] = target: Gal(b1-4)Gal
Method in brief: as §1

[27] = target: Gal(b1-4)GlcNAc(b1-2)Man(a1-3)[Gal(b1-4)GlcNAc(b1-2)Man(a1-6)]Man(b1-4)GlcNAc(b1-4)[Fuc(a1-6)]GlcNAc
Method in brief: as §1

[28] = target: Gal(b1-4)GlcNAc(b1-2)Man(a1-3)[Man(a1-6)]Man(b1-4)GlcNAc(b1-4)GlcNAc
Method in brief: as §1

B1: SHCBP1-GST (Homo sapiens), Q8NEM2 (protein)
chain: MADGSLTGGGLEAAAMAPERMGWAVEQELASLEKGLFQDEDSCSDCSYRDKPGSSLQSFMPEGKTFFPEIFQTNQLLFYERFRAYQDYILADCKASEVQEFTAEFLEKVLEPSGWRAVWHTNVFKVLVEITDVDFAALKAVVRLAEPYLCDSQVSTFTMECMKELLDLKEHRLPLQELWVVFDDSGVFDQTALAIEHVRFFYQNIWRSWDEEEEDEYDYFVRCVEPRLRLHYDILEDRVPSGLIVDYHNLLSQCEESYRKFLNLRSSLSNCNSDSEQENISMVEGLKLYSEMEQLKQKLKLIENPLLRYVFGYQKNSNIQAKGVRSSGQKITHVVSSTMMAGLLRSLLTDRLCQEPGEEEREIQFHSDPLSAINACFEGDTVIVCPGHYVVHGTFSIADSIELEGYGLPDDIVIEKRGKGDTFVDCTGADIKISGIKFVQHDAVEGILIVHRGKTTLENCVLQCETTGVTVRTSAEFLMKNSDLYGAKGAGIEIYPGSQCTLSDNGIHHCKEGILIKDFLDEHYDIPKISMVNNIIHNNEGYGVVLVKPTIFSDLQENAEDGTEENKALKIQTSGEPDVAERVDLEELIECATGKMELCARTDPSEQVEGNCEIVNELIAASTQKGQIKKKRLSELGITQADDNLMSQEMFVGIVGNQFKWNGKGSFGTFLF
In the case of B1, the “glycan array binding signal (z-score)” value [1] is reported as -0.317, the “glycan array binding signal (z-score)” value [2] is reported as -0.821 and the “glycan array binding signal (z-score)” value [3] is reported as -0.751. For the same binder, the “glycan array binding signal (z-score)” value [4] was -0.806, the “glycan array binding signal (z-score)” value [5] was 0.085 and the “glycan array binding signal (z-score)” value [6] was 0.999. For the same binder, the “glycan array binding signal (z-score)” value [7] was -0.192, the “glycan array binding signal (z-score)” value [8] was -0.251 and the “glycan array binding signal (z-score)” value [9] was -0.583. The “glycan array binding signal (z-score)” value [10] was -0.113, the “glycan array binding signal (z-score)” value [11] was -0.299 and the “glycan array binding signal (z-score)” value [12] was 0.298. For the same binder, the “glycan array binding signal (z-score)” value [13] was -0.199, the “glycan array binding signal (z-score)” value [14] was -0.355 and the “glycan array binding signal (z-score)” value [15] was 2.35. The “glycan array binding signal (z-score)” value [16] was -0.161, the “glycan array binding signal (z-score)” value [17] was 0.35 and the “glycan array binding signal (z-score)” value [18] was 4.1. For the same binder, the “glycan array binding signal (z-score)” value [19] was -0.477, the “glycan array binding signal (z-score)” value [20] was 0.702 and the “glycan array binding signal (z-score)” value [21] was -0.251. The “glycan array binding signal (z-score)” value [22] was 2.98, the “glycan array binding signal (z-score)” value [23] was 3.45 and the “glycan array binding signal (z-score)” value [24] was 0.539. The “glycan array binding signal (z-score)” value [25] was -1.01, the “glycan array binding signal (z-score)” value [26] was -0.879 and the “glycan array binding signal (z-score)” value [27] was 0.409. The “glycan array binding signal (z-score)” value [28] was 0.6.
